# In PubChem BioAssay (Tox21):
# Results filed as inconclusive are left out. Values without a mark were called inactive. The source made the active and inactive calls. Calls follow the shape of the dose curve; as a rule, active = well fitted cell-killing curve with a large enough effect in the repeat runs; inconclusive = weak or mixed curves, or effect the other way; inactive = no such curve, though single readings can be large or run the other way.
# Assay: qHTS assay to identify aromatase inhibitors - cell viability counter screen (AID 743084);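 also: cells stimulated with testosterone during compound exposure; nearly all actives have a fitted effect of over 55% in size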
# Settings: MCF-7 aro ERE viability, CellTiter-Fluor, 24 h; series mostly up to 70.3 µM; activity change, negative = cytotoxicity: at the top concentration
# % is scaled to controls: 0 for no effect and ±100 for the full control effect; potency is read from the fitted curve at half-maximal effect.
Structure (SMILES),"activity change, negative = cytotoxicity",Potency
c1ccc(SSc2ccccc2)cc1,9.98% [at 95 µM],–
Cl[Si](Cl)(c1ccccc1)c1ccccc1,14.1% [at 95 µM],–
Cc1cc(C(C)(C)C)cc(C)c1CC1=NCCN1,6.77% [at 32.5 µM],–
CC(C)OC(=O)C(O)(CC(=O)O)CC(=O)O,13%,–
C[C@@H](O)[C@H](N)C(=O)O,-3.15%,–
OC/C=C/CO,10.8%,–
C1CCC(SSC2CCCCC2)CC1,3.62%,–
C=Cc1ccccc1C=C,-0.268% [at 260 µM],–
CCOC(=O)Cn1cccc1-c1nc(-c2ccc(OC)cc2)c(-c2ccc(OC)cc2)s1,1.01%,–
CN(C)Cc1ccccc1O,10.4%,–
O=[N+]([O-])c1ccc(O)cc1C(F)(F)F,–,68.6 µM (active)
O=C(O)[C@H](O)[C@@H](O)[C@H](O[C@@H]1O[C@H](CO)[C@H](O)[C@H](O)[C@H]1O)[C@H](O)CO,-0.403% [at 32.5 µM],–
O=C(O)O,-13.2% [at 8.47 µM],–
C[C@H]1NCc2cc(-c3ccc4c(=O)c(C(=O)O)cn(C5CC5)c4c3OC(F)F)ccc21,-1.31%,–
CC(C)(c1cc(Br)c(OCC(Br)CBr)c(Br)c1)c1cc(Br)c(OCC(Br)CBr)c(Br)c1 (stereo unspecified),9.74%,–
O=C(O)c1cccc(C(F)(F)F)c1,15.4%,–
CCCCCCOC(=O)C(C)CC (stereo unspecified),5.61%,–
Clc1ccnc(Cl)n1,4.13% [at 95 µM],–
CN1CCCCC1CCN1c2ccccc2Sc2ccc(S(C)=O)cc21 (stereo unspecified),–,inactive
Cc1cc(C(C)(C)C)c(O)c(C)c1Cn1c(=O)n(Cc2c(C)cc(C(C)(C)C)c(O)c2C)c(=O)n(Cc2c(C)cc(C(C)(C)C)c(O)c2C)c1=O,17.8%,–
Cc1ccc(-c2ccccc2)cc1,-2.91%,–
